# Measurements taken from ChEMBL document CHEMBL2218924, “A broad activity screen in support of a chemogenomic map for kinase signalling research and drug discovery” (Biochem J, 2013).
# Assays:
# [1] = biological target: T1, Serine/threonine-protein kinase TBK1 (Homo sapiens) (UniProt Q9UHD2); conditions: at 10 µM
# T1 sequence (whole entry): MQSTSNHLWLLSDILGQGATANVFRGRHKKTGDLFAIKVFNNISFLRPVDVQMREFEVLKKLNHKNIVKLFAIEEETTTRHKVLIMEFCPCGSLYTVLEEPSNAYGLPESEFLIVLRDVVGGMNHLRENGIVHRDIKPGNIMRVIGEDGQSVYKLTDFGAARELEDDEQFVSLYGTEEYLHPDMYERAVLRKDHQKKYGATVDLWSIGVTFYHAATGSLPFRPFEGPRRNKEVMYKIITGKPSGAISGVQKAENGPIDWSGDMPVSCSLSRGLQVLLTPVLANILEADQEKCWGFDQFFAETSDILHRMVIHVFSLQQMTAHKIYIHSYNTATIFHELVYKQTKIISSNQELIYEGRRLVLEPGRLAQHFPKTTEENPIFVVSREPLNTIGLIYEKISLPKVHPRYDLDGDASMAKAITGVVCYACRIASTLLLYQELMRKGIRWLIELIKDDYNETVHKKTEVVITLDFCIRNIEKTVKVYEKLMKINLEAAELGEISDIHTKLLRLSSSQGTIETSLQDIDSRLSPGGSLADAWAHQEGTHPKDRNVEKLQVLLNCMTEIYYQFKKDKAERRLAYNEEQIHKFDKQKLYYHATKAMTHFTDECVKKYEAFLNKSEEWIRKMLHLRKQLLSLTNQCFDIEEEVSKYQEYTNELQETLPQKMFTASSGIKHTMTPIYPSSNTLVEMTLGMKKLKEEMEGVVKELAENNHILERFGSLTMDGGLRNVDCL
# [2] = biological target: T2, TGF-beta receptor type-1 (Homo sapiens) (UniProt P36897); conditions: at 1 µM
# T2 sequence (whole entry): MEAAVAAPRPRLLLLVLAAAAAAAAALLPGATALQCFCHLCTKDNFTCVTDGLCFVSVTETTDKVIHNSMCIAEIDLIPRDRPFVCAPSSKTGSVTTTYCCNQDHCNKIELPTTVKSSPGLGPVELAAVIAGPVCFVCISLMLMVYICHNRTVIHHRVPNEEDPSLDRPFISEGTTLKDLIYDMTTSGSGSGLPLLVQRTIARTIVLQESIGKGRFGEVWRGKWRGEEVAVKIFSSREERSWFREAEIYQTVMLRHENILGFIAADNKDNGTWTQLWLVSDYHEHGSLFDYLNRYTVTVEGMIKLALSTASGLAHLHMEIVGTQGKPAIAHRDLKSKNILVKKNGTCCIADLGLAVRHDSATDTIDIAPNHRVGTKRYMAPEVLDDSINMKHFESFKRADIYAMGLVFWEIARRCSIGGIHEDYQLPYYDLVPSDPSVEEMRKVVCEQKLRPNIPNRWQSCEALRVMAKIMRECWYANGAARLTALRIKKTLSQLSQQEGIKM
# [3] = biological target: T2, TGF-beta receptor type-1 (Homo sapiens); conditions: at 10 µM
# [4] = biological target: Insulin-like growth factor 1 receptor (Homo sapiens) (UniProt P08069); conditions: at 1 µM
# Insulin-like growth factor 1 receptor (Homo sapiens), sequence (P08069 31-736 limits assumed): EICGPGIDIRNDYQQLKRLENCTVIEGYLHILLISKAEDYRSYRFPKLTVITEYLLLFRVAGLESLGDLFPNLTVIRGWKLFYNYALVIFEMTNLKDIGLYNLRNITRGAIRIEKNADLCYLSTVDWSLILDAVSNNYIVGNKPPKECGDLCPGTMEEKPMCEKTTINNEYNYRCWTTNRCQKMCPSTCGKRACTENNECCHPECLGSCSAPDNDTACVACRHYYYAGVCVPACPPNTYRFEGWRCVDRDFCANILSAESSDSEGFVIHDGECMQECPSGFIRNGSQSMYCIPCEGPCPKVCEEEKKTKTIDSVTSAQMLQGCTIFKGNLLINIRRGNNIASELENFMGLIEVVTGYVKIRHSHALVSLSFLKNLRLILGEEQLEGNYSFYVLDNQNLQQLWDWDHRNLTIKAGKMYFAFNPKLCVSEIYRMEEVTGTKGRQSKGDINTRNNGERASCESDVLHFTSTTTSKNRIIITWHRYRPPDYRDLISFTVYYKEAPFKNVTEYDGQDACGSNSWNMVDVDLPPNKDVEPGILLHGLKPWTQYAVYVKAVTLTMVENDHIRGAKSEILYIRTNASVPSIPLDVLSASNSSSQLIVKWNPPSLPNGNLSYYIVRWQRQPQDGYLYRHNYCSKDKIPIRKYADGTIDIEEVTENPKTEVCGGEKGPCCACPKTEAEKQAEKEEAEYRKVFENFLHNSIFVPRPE
# Insulin-like growth factor 1 receptor (Homo sapiens), sequence (P08069 741-1367 limits assumed): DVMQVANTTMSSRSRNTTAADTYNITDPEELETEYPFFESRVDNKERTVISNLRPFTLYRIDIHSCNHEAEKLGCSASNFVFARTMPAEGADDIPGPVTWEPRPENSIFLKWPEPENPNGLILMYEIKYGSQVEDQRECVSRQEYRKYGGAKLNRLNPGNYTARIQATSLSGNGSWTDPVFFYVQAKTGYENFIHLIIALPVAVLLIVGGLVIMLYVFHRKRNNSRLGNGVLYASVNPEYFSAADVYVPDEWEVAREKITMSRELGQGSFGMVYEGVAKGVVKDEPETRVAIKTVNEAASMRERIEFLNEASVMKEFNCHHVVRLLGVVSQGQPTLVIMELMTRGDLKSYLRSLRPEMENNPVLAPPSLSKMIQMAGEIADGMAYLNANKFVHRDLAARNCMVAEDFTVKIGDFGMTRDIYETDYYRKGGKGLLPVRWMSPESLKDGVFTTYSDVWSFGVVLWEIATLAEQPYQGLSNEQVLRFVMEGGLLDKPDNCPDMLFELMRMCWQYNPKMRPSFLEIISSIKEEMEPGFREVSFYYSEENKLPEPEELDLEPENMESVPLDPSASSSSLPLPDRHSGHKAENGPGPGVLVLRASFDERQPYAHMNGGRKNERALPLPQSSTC
# [5] = biological target: Insulin-like growth factor 1 receptor (Homo sapiens) (UniProt P08069); conditions: at 10 µM
# [6] = biological target: T3, Inhibitor of nuclear factor kappa-B kinase subunit alpha (Homo sapiens) (UniProt O15111); conditions: at 1 µM
# T3 sequence (whole entry): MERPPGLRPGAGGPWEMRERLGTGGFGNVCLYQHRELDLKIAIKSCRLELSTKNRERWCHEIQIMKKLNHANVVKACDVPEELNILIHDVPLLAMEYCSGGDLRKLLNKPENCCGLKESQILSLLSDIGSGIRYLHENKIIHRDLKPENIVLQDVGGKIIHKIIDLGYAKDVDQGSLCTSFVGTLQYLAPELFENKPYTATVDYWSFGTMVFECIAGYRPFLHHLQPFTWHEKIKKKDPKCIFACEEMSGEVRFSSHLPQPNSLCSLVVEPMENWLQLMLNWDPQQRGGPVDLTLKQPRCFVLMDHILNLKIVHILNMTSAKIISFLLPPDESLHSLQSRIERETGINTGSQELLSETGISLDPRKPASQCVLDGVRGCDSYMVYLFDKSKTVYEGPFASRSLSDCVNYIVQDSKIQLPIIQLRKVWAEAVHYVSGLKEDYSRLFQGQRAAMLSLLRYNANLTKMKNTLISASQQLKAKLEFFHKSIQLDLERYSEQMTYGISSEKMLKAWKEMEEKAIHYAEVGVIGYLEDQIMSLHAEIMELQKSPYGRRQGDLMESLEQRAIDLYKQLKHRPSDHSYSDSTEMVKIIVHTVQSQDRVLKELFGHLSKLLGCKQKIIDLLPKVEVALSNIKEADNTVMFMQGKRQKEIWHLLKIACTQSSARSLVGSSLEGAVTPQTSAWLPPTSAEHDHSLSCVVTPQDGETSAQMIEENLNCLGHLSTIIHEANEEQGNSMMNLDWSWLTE
# [7] = biological target: T3, Inhibitor of nuclear factor kappa-B kinase subunit alpha (Homo sapiens); conditions: at 10 µM
# [8] = biological target: T4, Inhibitor of nuclear factor kappa-B kinase subunit beta (Homo sapiens) (UniProt O14920); conditions: at 1 µM
# T4 sequence (whole entry): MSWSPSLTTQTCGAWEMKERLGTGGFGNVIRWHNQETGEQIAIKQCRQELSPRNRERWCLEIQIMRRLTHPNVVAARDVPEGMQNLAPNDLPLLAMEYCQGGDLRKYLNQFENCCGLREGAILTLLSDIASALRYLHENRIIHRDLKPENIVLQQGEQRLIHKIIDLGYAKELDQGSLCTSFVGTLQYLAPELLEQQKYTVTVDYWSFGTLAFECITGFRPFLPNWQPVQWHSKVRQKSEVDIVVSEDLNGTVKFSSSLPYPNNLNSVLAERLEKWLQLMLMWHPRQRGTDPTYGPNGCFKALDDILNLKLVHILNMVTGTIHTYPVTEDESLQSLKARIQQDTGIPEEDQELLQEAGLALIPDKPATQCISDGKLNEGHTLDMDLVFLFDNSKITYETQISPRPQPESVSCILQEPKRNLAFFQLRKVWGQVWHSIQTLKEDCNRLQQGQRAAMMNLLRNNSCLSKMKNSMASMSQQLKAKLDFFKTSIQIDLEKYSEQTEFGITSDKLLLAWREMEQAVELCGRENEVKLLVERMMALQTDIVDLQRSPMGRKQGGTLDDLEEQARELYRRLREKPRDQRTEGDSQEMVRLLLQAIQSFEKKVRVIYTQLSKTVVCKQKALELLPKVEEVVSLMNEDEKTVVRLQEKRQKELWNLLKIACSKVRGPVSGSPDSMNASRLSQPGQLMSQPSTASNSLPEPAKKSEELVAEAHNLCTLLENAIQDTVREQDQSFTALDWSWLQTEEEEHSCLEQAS
# [9] = biological target: T4, Inhibitor of nuclear factor kappa-B kinase subunit beta (Homo sapiens); conditions: at 10 µM
# [10] = biological target: Insulin receptor (Homo sapiens) (UniProt P06213); conditions: at 1 µM
# Insulin receptor (Homo sapiens), sequence (P06213 28-758 limits assumed): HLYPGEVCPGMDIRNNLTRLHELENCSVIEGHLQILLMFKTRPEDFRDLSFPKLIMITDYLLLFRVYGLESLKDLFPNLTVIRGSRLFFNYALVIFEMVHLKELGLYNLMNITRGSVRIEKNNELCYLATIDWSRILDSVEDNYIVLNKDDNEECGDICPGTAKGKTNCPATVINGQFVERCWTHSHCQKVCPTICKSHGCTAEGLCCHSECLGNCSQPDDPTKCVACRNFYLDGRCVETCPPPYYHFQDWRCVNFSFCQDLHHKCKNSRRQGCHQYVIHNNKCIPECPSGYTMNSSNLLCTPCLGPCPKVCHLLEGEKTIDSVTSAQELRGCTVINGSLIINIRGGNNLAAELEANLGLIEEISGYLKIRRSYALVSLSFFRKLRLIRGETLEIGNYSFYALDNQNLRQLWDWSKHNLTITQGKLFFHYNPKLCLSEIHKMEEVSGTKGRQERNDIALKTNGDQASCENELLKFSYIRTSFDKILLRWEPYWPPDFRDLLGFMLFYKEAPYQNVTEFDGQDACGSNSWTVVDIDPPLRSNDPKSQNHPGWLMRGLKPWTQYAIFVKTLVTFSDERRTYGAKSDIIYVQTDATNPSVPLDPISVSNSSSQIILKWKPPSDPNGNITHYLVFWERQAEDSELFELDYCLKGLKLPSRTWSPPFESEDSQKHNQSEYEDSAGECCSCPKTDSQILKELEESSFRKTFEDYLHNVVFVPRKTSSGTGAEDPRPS
# Insulin receptor (Homo sapiens), sequence (P06213 763-1382 limits assumed): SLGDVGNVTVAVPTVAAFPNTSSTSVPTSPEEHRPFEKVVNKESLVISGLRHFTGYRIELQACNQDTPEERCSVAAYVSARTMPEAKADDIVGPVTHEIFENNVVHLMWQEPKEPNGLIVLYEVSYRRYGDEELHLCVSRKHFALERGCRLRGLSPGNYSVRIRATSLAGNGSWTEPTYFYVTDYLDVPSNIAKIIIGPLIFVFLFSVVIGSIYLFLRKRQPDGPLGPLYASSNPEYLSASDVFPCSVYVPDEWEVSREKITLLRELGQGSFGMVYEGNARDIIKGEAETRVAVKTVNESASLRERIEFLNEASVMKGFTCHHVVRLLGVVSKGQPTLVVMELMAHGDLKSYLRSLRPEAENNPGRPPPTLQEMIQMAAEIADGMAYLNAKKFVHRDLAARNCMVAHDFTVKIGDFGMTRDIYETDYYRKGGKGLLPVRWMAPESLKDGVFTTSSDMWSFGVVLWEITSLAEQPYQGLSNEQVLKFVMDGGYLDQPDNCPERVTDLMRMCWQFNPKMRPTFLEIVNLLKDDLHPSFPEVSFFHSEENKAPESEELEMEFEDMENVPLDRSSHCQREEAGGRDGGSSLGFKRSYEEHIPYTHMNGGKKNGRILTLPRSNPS
structure (smiles),measurement,setting,value
Cn1cnc2cc3c(Nc4cccc(Br)c4)ncnc3cc21,residual activity,[1],63%
same,residual activity,[2],86%
same,residual activity,[3],85%
same,residual activity,[4],109%
same,residual activity,[5],90%
same,residual activity,[6],92%
same,residual activity,[7],104%
same,residual activity,[8],95%
same,residual activity,[9],94%
same,residual activity,[10],102%
